Experimental data: PubChem BioAssay (EPA / NIEHS)
“And” between values parts separate entries of the source, which are not always exact repeats. Equal entries are not always repeated. Inconclusive results are not listed. More than one record can exist for a structure, and the calls need not agree. The source made the active and inactive calls. The calls were made as follows, unless noted: active = hit-call score of the fitted dose curve at least 0.9, where 1 is the maximum; inactive = score below 0.9.

How the values were obtained:
[1] = molecular target: Glucocorticoid receptor (Homo sapiens) (UniProt P04150); experiment: ATG_GR_TRANS: Attagene TRANS-FACTORIAL HepG2 Assay for human Glucocorticoid Receptor (GR) (AID 2282978; active = hit-call score of the fitted dose curve at least 0.9, where 1 is the maximum;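 also: activators score as hits since higher reporter transcript over DMSO is fitted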); conditions: HepG2 Attagene TRANS GR reporter, mRNA transcription
Chain of Glucocorticoid receptor (Homo sapiens) (P04150 whole entry, looked up, the tested form may be a part): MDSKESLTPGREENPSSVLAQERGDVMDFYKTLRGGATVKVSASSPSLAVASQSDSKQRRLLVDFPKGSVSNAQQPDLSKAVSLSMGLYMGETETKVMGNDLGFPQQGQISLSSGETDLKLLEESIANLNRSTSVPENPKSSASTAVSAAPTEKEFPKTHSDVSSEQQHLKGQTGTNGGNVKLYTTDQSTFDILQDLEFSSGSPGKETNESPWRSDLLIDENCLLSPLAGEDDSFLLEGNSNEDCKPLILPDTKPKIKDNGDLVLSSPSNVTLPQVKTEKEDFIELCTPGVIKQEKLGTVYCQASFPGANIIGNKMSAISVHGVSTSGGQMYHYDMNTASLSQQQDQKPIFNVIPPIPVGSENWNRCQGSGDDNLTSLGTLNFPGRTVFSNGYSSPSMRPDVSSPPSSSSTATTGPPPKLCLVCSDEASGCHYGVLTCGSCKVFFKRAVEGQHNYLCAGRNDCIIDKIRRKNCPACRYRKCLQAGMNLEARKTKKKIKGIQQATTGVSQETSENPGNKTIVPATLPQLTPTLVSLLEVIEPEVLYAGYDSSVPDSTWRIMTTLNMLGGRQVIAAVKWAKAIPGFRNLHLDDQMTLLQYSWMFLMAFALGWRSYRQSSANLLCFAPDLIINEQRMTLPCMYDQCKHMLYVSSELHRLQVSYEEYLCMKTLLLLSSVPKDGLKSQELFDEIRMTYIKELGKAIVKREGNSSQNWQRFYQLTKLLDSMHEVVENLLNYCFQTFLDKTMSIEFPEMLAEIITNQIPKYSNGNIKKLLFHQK
In short: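 Fluorescent capillary-electrophoresis quantitation of reporter mRNA is the readout, taken 24 h after dosing human HepG2 cells carrying transiently transfected GAL4-UAS reporter units activated by chimeric NR-GAL4 fusions; activity scored as induction over DMSO.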

[2] = molecular target: Bile acid receptor (Homo sapiens) (UniProt Q96RI1); experiment: ATG_FXR_TRANS: Attagene TRANS-FACTORIAL HepG2 Assay for Farnesoid X Receptor (FXR) (AID 2282979; active = hit-call score of the fitted dose curve at least 0.9, where 1 is the maximum;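 also: hits raise reporter mRNA above DMSO so AC50 marks FXR activation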); conditions: HepG2 Attagene TRANS FXR-GAL4 reporter transcription
Chain of Bile acid receptor (Homo sapiens) (Q96RI1 whole entry, looked up, the tested form may be a part): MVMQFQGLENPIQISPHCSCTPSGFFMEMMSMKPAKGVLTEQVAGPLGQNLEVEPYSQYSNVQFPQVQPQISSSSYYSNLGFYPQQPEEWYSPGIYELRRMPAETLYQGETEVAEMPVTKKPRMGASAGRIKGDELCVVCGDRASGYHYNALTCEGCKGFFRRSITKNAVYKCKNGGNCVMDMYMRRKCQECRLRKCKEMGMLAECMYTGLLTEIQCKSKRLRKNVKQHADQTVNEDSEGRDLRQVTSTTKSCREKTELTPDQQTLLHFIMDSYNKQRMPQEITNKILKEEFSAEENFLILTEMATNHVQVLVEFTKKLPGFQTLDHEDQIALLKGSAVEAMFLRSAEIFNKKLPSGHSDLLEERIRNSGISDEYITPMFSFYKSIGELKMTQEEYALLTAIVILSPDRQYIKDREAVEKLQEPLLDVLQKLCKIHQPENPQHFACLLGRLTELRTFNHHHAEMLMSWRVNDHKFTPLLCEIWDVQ
In short: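 Reporter transcripts from transfected HepG2 cells were measured 24 h after dosing, using RT-PCR with capillary electrophoresis of 6-FAM-labelled fragments. The read-out reflects activity of exogenous FXR-Gal4 chimera on GAL4-UAS units, with induction relative to DMSO.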

[3] = ATG_M_06_TRANS: Attagene TRANS-FACTORIAL HepG2 Assay for M06 Transcription Factor (Internal Marker) (AID 2282983; active = hit-call score of the fitted dose curve at least 0.9, where 1 is the maximum); conditions: HepG2 Attagene TRANS M06 internal marker reporter
In short: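 Background-control reporter readout: after 24 h chemical exposure of transiently transfected HepG2 (GAL4-UAS reporter units), mRNA quantified by RT-PCR with fluorescent labeling and capillary electrophoresis. Gain-of-signal fitting against DMSO baseline.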

[4] = ATG_M_32_TRANS: Attagene TRANS-FACTORIAL HepG2 Assay for M32 Transcription Factor (Internal Marker) (AID 2282984; active = hit-call score of the fitted dose curve at least 0.9, where 1 is the maximum); conditions: HepG2 Attagene TRANS M32 internal marker reporter
In short: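 Internal background reporter in transfected HepG2: after 24 h chemical exposure, RNA reverse-transcribed, reporter cDNA amplified, fluorescently labelled and HpaI-cut, then sized by capillary electrophoresis. Gain of signal fitted against DMSO control.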

[5] = molecular target: Transcriptional activator Myb (Homo sapiens) (UniProt P10242); experiment: ATG_Myb_CIS: Attagene CIS-FACTORIAL HepG2 Assay for human Myeloblastosis (Myb) Proto-Oncogene Transcription Factor (AID 2282986); conditions: HepG2 Attagene CIS-FACTORIAL Myb reporter transcription; actives raise or lower the signal
Chain of Transcriptional activator Myb (Homo sapiens) (P10242 whole entry, looked up): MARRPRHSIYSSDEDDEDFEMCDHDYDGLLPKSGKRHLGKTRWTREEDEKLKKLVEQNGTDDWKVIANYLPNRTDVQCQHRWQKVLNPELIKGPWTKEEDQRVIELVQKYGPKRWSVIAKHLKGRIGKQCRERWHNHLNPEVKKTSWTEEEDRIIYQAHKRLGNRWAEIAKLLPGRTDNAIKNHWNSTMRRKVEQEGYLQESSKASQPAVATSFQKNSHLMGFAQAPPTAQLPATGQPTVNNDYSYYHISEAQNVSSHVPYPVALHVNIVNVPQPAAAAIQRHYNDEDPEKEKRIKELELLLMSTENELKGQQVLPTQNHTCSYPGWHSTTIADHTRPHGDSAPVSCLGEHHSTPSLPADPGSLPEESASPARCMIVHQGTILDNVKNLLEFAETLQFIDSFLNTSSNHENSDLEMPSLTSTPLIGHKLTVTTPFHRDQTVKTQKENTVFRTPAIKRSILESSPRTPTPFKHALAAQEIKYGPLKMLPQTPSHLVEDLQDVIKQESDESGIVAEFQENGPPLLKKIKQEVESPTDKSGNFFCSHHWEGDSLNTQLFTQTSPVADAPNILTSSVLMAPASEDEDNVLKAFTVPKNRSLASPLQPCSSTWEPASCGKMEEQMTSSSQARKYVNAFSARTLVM
In short: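 Reporter transcript levels, quantified by fluorescent RT-PCR and capillary electrophoresis, serve as the read-out. Transfected HepG2 cells carrying cis-promoter reporter units are dosed for 24 hours, and curves are fitted bidirectionally against DMSO controls.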

[6] = molecular target: Nuclear respiratory factor 1 (Homo sapiens) (UniProt Q16656); experiment: ATG_NRF1_CIS: Attagene CIS-FACTORIAL HepG2 Assay for human Nuclear Respiratory Factor 1 (NRF1) Orphan Gene (AID 2282987); conditions: HepG2 NRF1 cis-element reporter, Attagene multiplex; actives raise or lower the signal
Chain of Nuclear respiratory factor 1 (Homo sapiens) (Q16656 whole entry, looked up): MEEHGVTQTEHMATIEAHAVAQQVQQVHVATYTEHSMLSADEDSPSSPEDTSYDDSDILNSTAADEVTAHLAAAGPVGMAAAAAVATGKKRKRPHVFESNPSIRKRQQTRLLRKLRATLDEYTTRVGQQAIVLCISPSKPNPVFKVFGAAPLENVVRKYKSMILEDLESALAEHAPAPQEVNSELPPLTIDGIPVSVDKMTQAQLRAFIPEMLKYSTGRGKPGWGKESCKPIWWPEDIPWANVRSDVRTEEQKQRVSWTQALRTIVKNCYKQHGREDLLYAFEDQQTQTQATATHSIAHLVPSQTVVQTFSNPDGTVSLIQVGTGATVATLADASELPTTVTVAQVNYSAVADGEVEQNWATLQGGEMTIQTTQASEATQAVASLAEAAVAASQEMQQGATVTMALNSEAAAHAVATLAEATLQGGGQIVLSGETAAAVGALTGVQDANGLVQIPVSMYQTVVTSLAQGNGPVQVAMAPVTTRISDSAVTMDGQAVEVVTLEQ
In short: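 Multiplexed cis-reporter assay, HepG2 cells, 24 h treatment. Total RNA → oligo(dT) RT → PCR with reporter-specific primers → 6-FAM primer extension → HpaI cut → CE. Bidirectional fit vs DMSO.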

[7] = ATG_NFI_CIS: Attagene CIS-FACTORIAL HepG2 Assay for human Nuclear Factor I (NFI) (AID 2282989); conditions: HepG2 cis-regulatory reporter, NFI response element transcription; actives raise or lower the signal
In short: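 Transient MRTU transfection of HepG2 → 24 h chemical dosing → total RNA, oligo(dT) RT → PCR, 6-FAM primer extension, HpaI cut → capillary electrophoresis. Endpoint fitted bidirectionally relative to DMSO.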

[8] = molecular target: Myc proto-oncogene protein (Homo sapiens) (UniProt P01106); experiment: ATG_Myc_CIS: Attagene CIS-FACTORIAL HepG2 Assay for human Myelocytomatosis (Myc) Proto-Oncogene Transcription Factor (AID 2282990); conditions: HepG2, Attagene cis-reporter transcription factor activity; actives raise or lower the signal
Chain of Myc proto-oncogene protein (Homo sapiens) (P01106 whole entry, looked up): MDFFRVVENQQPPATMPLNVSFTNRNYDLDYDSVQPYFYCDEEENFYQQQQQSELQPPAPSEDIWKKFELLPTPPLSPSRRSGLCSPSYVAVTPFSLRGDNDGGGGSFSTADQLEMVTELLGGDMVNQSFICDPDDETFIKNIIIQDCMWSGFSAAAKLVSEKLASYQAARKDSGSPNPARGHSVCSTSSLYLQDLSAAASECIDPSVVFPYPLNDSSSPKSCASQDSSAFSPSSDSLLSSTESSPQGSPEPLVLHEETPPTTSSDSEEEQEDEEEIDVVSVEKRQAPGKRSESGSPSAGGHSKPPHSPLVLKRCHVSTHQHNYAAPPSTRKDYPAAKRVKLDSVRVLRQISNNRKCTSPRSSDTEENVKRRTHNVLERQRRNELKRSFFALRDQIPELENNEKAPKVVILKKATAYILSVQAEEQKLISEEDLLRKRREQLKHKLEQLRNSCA
In short: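 Cells of the HepG2 human liver line bear multiple cis-driven reporter transcription units. Reporter mRNA after 24 h exposure is reverse-transcribed, amplified, labelled and resolved by capillary electrophoresis, with gain- or loss-of-signal fitting relative to DMSO.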

[9] = ATG_NRF2_ARE_CIS: Attagene CIS-FACTORIAL HepG2 Assay for human Nuclear Factor Erythroid 2 Related Factor 2 (NFR2) response to Antioxidant Response Elements (ARE) (AID 2282992); conditions: HepG2 Attagene ARE/NRF2 reporter, transcription factor activity; actives raise or lower the signal
In short: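 Endogenous transcription factor activity read out as reporter transcript levels (RT-PCR plus capillary electrophoresis, fluorescence) in transiently transfected HepG2 cells. Measured at 24 h after dosing; gain or loss of signal fitted versus DMSO.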

[10] = ATG_Oct_MLP_CIS: Attagene CIS-FACTORIAL HepG2 Assay for human Octamer-Binding Transcription Factor (Oct) (AID 2282993); conditions: HepG2 Attagene cis-factorial Oct reporter, mRNA; actives raise or lower the signal
In short: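 Transient MRTU transfection of HepG2 → 24 h compound treatment → RNA isolation, reverse transcription, PCR → 6-FAM primer extension, HpaI digest → capillary electrophoresis. Activity fitted both directions against DMSO.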

[11] = molecular target: Cellular tumor antigen p53 (Homo sapiens) (UniProt P04637); experiment: ATG_p53_CIS: Attagene CIS-FACTORIAL HepG2 Assay for human p53 Transcription Factor (AID 2282994); conditions: HepG2 p53 cis-element reporter, Attagene mRNA; actives raise or lower the signal
Chain of Cellular tumor antigen p53 (Homo sapiens) (P04637 whole entry, looked up): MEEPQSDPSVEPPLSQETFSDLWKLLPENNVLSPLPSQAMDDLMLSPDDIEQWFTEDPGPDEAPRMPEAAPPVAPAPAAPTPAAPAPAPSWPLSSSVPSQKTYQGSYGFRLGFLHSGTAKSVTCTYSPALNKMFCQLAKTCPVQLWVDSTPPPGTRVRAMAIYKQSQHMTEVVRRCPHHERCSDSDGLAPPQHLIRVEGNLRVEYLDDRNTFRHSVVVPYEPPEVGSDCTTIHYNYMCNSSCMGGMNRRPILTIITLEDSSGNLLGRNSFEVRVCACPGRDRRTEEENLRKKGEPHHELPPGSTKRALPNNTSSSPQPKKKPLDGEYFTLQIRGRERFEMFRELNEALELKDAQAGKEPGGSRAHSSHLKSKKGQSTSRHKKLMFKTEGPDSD
In short: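 Endogenous p53 activity read in transiently transfected HepG2 from a cis-element-driven reporter transcript after 24 h exposure. RNA reverse-transcribed, PCR-amplified, fluorescently labelled and sized by capillary electrophoresis; gain or loss fitted against DMSO baseline.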

[12] = BSK_3C_uPAR: BioMAP Diversity Plus: 3C Assay for Urokinase-type plasminogen activator receptor (uPAR) Biomarker Activity (AID 2282998); conditions: BioMAP 3C HUVEC, uPAR biomarker ELISA; actives raise or lower the signal
In short: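 ELISA readout of uPAR on human vascular endothelium (umbilical vein primary cells), taken 24 h after chemical dosing. Increases and decreases are both fitted relative to DMSO vehicle.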

[13] = BSK_3C_VCAM1: BioMAP Diversity Plus: 3C Assay for Vascular cell adhesion molecule 1 (VCAM1) Biomarker Activity (AID 2282999); conditions: BioMAP 3C HUVEC, VCAM1 ELISA, cytokine-stimulated; actives raise or lower the signal
In short: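 Activity fitted in both directions relative to DMSO, with ELISA measurement of the surface marker on primary HUVEC (3C) at 24 h post-treatment; parallel SRB staining (0.1% SRB, TCA-fixed, 560 nm) flagged overt cytotoxicity.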

[14] = BSK_4H_Eotaxin3: BioMAP Diversity Plus: 4H Assay for Eotaxin 3 Biomarker Activity (AID 2283000); conditions: primary human endothelial cells (HUVEC); actives raise or lower the signal;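 as to outcome: CCL26 protein level quantified by ELISA in parallel with SRB cytotoxicity check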
In short: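 Human umbilical vein endothelial cells (BSK_4H system) dosed with test chemical; Eotaxin-3 (CCL26) measured by ELISA 24 h after dosing. Bidirectional curve fitting relative to DMSO negative control as baseline.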

[15] = molecular target: Oxysterols receptor LXR-alpha (Homo sapiens) (UniProt Q13133); experiment: ATG_LXRa_TRANS: Attagene TRANS-FACTORIAL HepG2 Assay for human Liver X Receptor alpha (LXRa) (AID 2282980; active = hit-call score of the fitted dose curve at least 0.9, where 1 is the maximum); conditions: HepG2 Attagene TRANS reporter, LXRa transactivation
Chain of Oxysterols receptor LXR-alpha (Homo sapiens) (Q13133 whole entry, looked up, the tested form may be a part): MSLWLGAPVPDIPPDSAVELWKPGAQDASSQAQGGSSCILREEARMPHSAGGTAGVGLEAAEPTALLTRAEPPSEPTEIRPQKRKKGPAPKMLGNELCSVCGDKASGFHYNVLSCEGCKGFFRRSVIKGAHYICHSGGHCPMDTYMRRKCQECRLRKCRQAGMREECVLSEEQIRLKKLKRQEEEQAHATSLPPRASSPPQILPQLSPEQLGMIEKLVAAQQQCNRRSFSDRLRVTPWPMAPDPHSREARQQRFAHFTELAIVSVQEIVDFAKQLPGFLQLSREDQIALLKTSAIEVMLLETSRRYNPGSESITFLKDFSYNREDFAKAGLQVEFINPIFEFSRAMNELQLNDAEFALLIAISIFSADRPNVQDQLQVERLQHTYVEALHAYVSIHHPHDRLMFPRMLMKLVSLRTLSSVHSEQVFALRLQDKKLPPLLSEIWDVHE
In short: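 Chemical-induced reporter mRNA measured by RT-PCR with fluorescent labelling and capillary electrophoresis after 24 h dosing of transiently transfected HepG2 cells expressing exogenous NR-Gal4 chimeras; increases scored against DMSO baseline.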

[16] = molecular target: Oxysterols receptor LXR-beta (Homo sapiens) (UniProt P55055); experiment: ATG_LXRb_TRANS: Attagene TRANS-FACTORIAL HepG2 Assay for human Liver X Receptor beta (LXRb) (AID 2282981; active = hit-call score of the fitted dose curve at least 0.9, where 1 is the maximum); conditions: HepG2 Attagene TRANS GAL4-LXRb reporter, mRNA
In short: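 After 24 h chemical treatment of transfected HepG2 cells carrying exogenous NR-Gal4 chimeras, reporter mRNA was quantified by fluorescent RT-PCR and capillary electrophoresis; activity taken as increase over DMSO controls.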

[17] = molecular target: Hepatocyte nuclear factor 4-alpha (Homo sapiens) (UniProt P41235); experiment: ATG_HNF4a_TRANS: Attagene TRANS-FACTORIAL HepG2 Assay for human Hepatocyte Nuclear Factor 4 alpha (HNF4a) (AID 2282982; active = hit-call score of the fitted dose curve at least 0.9, where 1 is the maximum); conditions: HepG2 HNF4a transactivation reporter, mRNA readout
Chain of Hepatocyte nuclear factor 4-alpha (Homo sapiens) (P41235 whole entry, looked up, the tested form may be a part): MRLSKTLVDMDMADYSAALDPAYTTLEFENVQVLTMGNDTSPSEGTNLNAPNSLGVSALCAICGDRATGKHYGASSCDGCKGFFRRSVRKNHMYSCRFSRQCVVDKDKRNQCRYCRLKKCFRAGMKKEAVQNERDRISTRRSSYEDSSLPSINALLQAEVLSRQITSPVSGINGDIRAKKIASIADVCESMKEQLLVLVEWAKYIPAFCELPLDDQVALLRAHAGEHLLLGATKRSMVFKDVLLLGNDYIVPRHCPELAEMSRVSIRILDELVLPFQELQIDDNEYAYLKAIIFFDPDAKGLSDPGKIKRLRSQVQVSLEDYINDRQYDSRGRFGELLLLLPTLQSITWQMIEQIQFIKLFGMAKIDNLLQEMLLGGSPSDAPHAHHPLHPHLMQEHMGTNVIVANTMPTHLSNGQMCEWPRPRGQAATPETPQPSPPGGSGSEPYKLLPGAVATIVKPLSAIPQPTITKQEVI
In short: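 Activity of an exogenous HNF4a–Gal4 fusion scored as induced GAL4-UAS reporter transcripts after 24 h chemical exposure of transfected human HepG2 cells. Read-out via RT-PCR with 6-FAM labelling and capillary electrophoresis; rise over DMSO baseline.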

[18] = molecular target: Nuclear receptor subfamily 4 group A member 2 (Homo sapiens) (UniProt P43354); experiment: ATG_NURR1_TRANS: Attagene TRANS-FACTORIAL HepG2 Assay for human Nuclear Receptor Related Protein 1 (NURR1) (AID 2282985; active = hit-call score of the fitted dose curve at least 0.9, where 1 is the maximum); conditions: HepG2 Attagene TRANS reporter, mRNA readout
Chain of Nuclear receptor subfamily 4 group A member 2 (Homo sapiens) (P43354 whole entry, looked up, the tested form may be a part): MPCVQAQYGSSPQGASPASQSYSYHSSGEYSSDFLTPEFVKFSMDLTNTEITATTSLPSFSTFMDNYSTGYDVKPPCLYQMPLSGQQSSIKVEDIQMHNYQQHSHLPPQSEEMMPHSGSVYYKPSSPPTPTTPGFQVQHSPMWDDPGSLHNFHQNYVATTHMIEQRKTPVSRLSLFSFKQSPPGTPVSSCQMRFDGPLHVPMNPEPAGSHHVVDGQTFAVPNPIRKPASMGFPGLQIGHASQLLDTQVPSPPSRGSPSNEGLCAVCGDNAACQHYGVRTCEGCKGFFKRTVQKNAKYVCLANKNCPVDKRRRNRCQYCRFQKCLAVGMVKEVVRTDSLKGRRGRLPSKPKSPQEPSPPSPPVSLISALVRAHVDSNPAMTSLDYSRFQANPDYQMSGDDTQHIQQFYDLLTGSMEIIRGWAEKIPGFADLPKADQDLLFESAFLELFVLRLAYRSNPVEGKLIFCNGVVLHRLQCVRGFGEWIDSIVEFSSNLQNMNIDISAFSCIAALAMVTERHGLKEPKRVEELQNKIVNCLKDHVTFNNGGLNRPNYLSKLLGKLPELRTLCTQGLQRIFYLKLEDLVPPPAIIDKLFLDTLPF
In short: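 Reporter transcript induction, measured by RT-PCR with fluorescent labelling, HpaI digestion and capillary electrophoresis, after 24 hr dosing of human HepG2 cells transiently expressing an exogenous NR-Gal4 fusion with GAL4-UAS-driven reporters; DMSO as baseline.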

[19] = BSK_3C_TissueFactor: BioMAP Diversity Plus: 3C Assay for Tissue Factor Biomarker Activity (AID 2282997); conditions: BioMAP 3C HUVEC, tissue factor biomarker readout; actives raise or lower the signal
In short: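 Tissue factor on primary human umbilical vein endothelium was read by ELISA 24 h after dosing, gain or loss relative to DMSO. Cytotoxicity ran alongside via SRB (0.1%, TCA-fixed, 560 nm).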

Compound: CCO[Si](CCCNC(N)=O)(OCC)OCC
- outcome [1]: inactive
- outcome [2]: inactive
- outcome [3]: inactive
- outcome [4]: inactive
- outcome [5]: inactive
- outcome [6]: inactive
- outcome [7]: inactive
- outcome [8]: inactive
- outcome [9]: inactive
- outcome [10]: inactive
- outcome [11]: inactive
- outcome [12]: inactive
- outcome [13]: inactive
- outcome [14]: inactive

Compound: O=C1O[C@H]([C@@H](O)CO)C(O)=C1O
- outcome [1]: inactive
- outcome [15]: inactive
- outcome [17]: inactive
- outcome [3]: inactive
- outcome [4]: inactive
- outcome [18]: inactive
- outcome [5]: inactive
- outcome [6]: inactive
- outcome [7]: inactive
- outcome [8]: inactive
- outcome [9]: inactive
- outcome [10]: inactive
- outcome [11]: inactive
- outcome [19]: inactive
- outcome [12]: inactive
- outcome [13]: inactive
- outcome [14]: inactive

Compound: CC/C(=C(/CC)c1ccc(O)cc1)c1ccc(O)cc1
- outcome [1]: inactive
- outcome [2]: inactive
- outcome [15]: inactive
- outcome [16]: inactive
- outcome [17]: inactive
- outcome [3]: inactive
- outcome [4]: inactive
- outcome [18]: inactive
- outcome [5]: inactive
- outcome [6]: inactive
- AC50 [7]: 13.9 µM (active)
- outcome [7]: inactive
- AC50 [8]: 18.6 µM (active)
- outcome [8]: inactive
- AC50 [9]: 12.7 µM (active) [middle of 4 runs]
- outcome [9]: inactive
- AC50 [10]: 16.7 µM (active) and 11.1 µM (active) and 16.6 µM (active)
- outcome [10]: inactive
- AC50 [11]: 11.1 µM (active)
- outcome [11]: inactive
- AC50 [12]: 16.6 µM (active)
- AC50 [13]: 32.5 µM (active)
- AC50 [14]: 27.6 µM (active)
